Reference: PubChem BioAssay AID2634 (National Center for Advancing Translational Sciences (NCATS), 2010)
Results filed as inconclusive are left out. Values without a mark were called inactive. Active and inactive are the calls of the source.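 How the source made its calls: active means compounds whose potency, the dose giving half inhibition, is below 20 µM; inconclusive means compounds meeting neither the active nor the inactive rule; inactive means potency over 20 µM or below 50% inhibition when unfitted.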

Each compound was assayed against Integrin alpha-IIb (Homo sapiens) (UniProt P08514) (assay: Platelet Adhesion Secondary Assay for Inhibitors of Platelet Integrin alphallb-beta3). Details: human platelet adhesion to fibrinogen, calcein fluorescence; inhibition: at 30 µM, active compounds read high.
Sequence of Integrin alpha-IIb (Homo sapiens) (P08514 whole entry, looked up): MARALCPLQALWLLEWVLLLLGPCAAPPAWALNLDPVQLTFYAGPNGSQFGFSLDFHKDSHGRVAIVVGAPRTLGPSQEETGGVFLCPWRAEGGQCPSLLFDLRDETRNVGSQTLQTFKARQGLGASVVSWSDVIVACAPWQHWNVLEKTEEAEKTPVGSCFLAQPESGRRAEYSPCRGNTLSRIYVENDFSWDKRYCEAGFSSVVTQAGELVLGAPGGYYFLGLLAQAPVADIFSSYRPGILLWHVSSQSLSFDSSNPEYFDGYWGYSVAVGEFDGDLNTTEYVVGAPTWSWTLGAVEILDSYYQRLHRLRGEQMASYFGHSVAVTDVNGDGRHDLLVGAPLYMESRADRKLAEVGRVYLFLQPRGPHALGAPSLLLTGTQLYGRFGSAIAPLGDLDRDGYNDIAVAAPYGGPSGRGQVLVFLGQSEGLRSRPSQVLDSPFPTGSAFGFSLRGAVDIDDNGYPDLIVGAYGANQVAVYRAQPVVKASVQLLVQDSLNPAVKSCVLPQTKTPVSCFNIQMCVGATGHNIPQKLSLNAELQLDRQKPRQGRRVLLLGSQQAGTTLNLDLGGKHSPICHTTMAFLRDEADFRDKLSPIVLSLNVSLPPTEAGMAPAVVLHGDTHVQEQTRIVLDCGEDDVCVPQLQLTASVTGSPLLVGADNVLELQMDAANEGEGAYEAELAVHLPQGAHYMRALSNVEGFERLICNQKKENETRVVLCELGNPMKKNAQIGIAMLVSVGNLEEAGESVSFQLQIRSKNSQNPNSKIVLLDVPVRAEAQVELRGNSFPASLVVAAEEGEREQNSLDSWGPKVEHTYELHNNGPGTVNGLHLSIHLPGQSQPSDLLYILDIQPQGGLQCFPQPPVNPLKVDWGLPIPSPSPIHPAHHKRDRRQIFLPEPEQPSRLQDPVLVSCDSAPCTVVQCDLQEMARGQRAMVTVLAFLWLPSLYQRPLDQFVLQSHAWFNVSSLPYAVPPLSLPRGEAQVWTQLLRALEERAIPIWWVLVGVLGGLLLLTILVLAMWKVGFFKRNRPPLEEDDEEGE
Source text: NIH Molecular Libraries Probe Production Network [MLPCN] NIH Chemical Genomics Center [NCGC] MLPCN Grant: 1 R03 MH083257-01 Assay Provider: Barry Coller, Rockefeller University NCGC Assay Overview: The alphaIIbbeta3 receptor plays a vital role in hemostasis and thrombosis, where receptor deficiency causes the hemorrhagic disorder, Glanzmann thrombasthenia, and uncontrolled receptor activation causes thrombosis and blood vessel occlusion. Small molecule inhibitors of alphaIIbbeta3, tirofiban and eptifibatide, have undesirable side effects thought to arise from conformational changes in alphaIIbbeta3. These changes transiently activate the receptor to cause spontaneous platelet aggregation and thrombus formation. […] This secondary assay measures the binding of human plates to fibrinogen, an extracellular matrix protein (Blue et al., 2008). Platelets were loaded with a fluorescent dye, calcein, and added to fibrinogen-coated plates. Following incubation, unbound platelets were removed by washing and bound platelets were detected by measuring fluorescence intensity. Inhibitors of alphaIIbbeta3 block platelet binding to fibrinogen and result in a decrease in fluorescence intensity.
NCGC Assay Protocol Summary: Human fibrinogen (50 ug/mL) in Tris/saline (100 mM NaCl, 50 mM Tris/HCl, pH 7.4; American Diagnostica, Stamford, CT) was added to black, clear-bottom, untreated polystyrene, nonsterile 384-well microtiter plate wells (Corning no. 3711; Acton, MA) using a peristaltic microplate dispenser (WellMate; Matrix, Hudson, NH). After incubating at 22 C for 1 hour, plates were washed 4 times with Tris/saline using an automated plate washer (ELX405; Bio-Tek, Winooski, VT), and wells were then blocked with HBMT (138 mM NaCl, 12 mM NaHCO3, 10 mM HEPES, 2.7 mM KCl, 0.4 mM NaH2PO4, 0.1% glucose, 0.35% BSA, pH 7.4) for at least 1 hour. After 2 additional washes, 15 uL HBMT was allowed to remain in each well. Compounds were added to the wells with a liquid handling robot (MiniTrak V; PerkinElmer, Wellesley, MA) using a pin tool (VP Scientific, San Diego, CA) that added 0.1 uL compound in DMSO. Fifteen microliters 5E11/L calcein-labeled platelets were then added (2.5E11/L final concentration). After 1 hour of adhesion, wells were washed 4 times with HBMT-CaCl2/MgCl2 and the plates were read by an Envision (Perkin Elmer) to detect calcein fluorescence (490 nm excitation and 515 nm emission). Positive controls consisted of wells containing platelets without compounds. Negative controls were wells containing platelets and known inhibitors of alphaIIbbeta3, including mAbs 7E3 and 10E5, and EDTA. Reference Blue R, Murcia M, Karan C, Jirouskova M, and Coller BS. Application of high-throughput screening to identify a novel alphaIIb-specific small- molecule inhibitor of alphaIIbbeta3-mediated platelet interaction with fibrinogen. Blood. 2008, 111(3):1248-56
For COCc1nn2c(=O)cc(N3CCNCC3)nc2s1, the inhibition was 18%.
With C[C@H](N)C(=O)Nc1cccc(-c2nn3c(=O)cc(N4CCNCC4)nc3s2)c1 the Potency was 8.2 µM (active).
For O=C(O)c1cccc(-c2cccc(-c3nn4c(=O)cc(N5CCNCC5)nc4s3)c2)c1, the Potency was 0.46 µM (active).
With Nc1ncc(-c2cccc(-c3nn4c(=O)cc(N5CCNCC5)nc4s3)c2)cn1 the Potency was 3.5 µM (active).
In the case of CCc1nn2c(=O)cc(-c3ccncc3)nc2s1, the inhibition is reported as 25%.
With CNCC(=O)Nc1cccc(-c2nn3c(=O)cc(N4CCNCC4)nc3s2)c1 the inhibition was 24%.
With CCc1nn2c(=O)cc(NC3CNC3)nc2s1 the inhibition was 23%.
In the case of CC(C)(C)c1nn2c(=O)cc(N3CCNCC3)nc2s1, the inhibition is reported as 21%.
Cc1noc(C)c1-c1cccc(-c2nn3c(=O)cc(N4CCNCC4)nc3s2)c1 showed an inhibition of 26%.
Work on CCc1nn2c(=O)cc(N3C(C)CNCC3C)nc2s1 (stereo not given) yielded an inhibition of 27%.
In the case of O=C(O)c1ccc(-c2nn3c(=O)cc(N4CCNCC4)nc3s2)cc1, the inhibition is reported as 48%.
With NC(=O)c1ccc(-c2cccc(-c3nn4c(=O)cc(N5CCNCC5)nc4s3)c2)cc1 the Potency was 0.855 µM (active).
O=C(Nc1cccc(-c2nn3c(=O)cc(N4CCNCC4)nc3s2)c1)c1ccon1 was tested, and the inhibition was 32%.
With O=C(O)c1cc(-c2cccc(-c3nn4c(=O)cc(N5CCNCC5)nc4s3)c2)cs1 the Potency was 2.4 µM (active).
In the case of NCC(=O)Nc1cccc(-c2nn3c(=O)cc(N4CCNCC4)nc3s2)c1, the Potency is reported as 1.1 µM (active).
